The assay concerns PPARg:RXRa IVT, anti-PPARg (NR concentration 270 nM, RXRa partner concentration 90 nM). Kind of assay: PBM binding z-score (relative to random genomic background probes); higher = stronger binding; sequences stand for … in GC…GCGATTGACAGCGTAGAATGAAGG
A digest of the protocol: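 Ligand-free nuclear receptor dimers were applied to custom Agilent 4×180K protein-binding microarrays whose double-stranded probes carried direct-repeat seeds, single-nucleotide variants, half-site ablations and random human genomic background sequences in 34-nt variable regions. Incubation lasted 1 h. Binding z-scores were computed against the random background probes from regression-normalized fluorescence.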
With CCTAGTGGGCCATTCAGAGGTCATTGATCATATG, the PBM binding z-score came out at 4.44. To TAGCCTAGGTCATGGTCCAGTATACCACGCGAAC belongs 3.39; to CAAACTAGGTCAAAGGTCTAAGTCGAGCCAACCA, 8.69. With CCTACTGGGCCATCAGGTCATAGATATCAACGTT the figure was 5.08; with TCTATTAGTTGGTTAGGGCAACCGAAACAGCGGA, 0.862; with CGTCCAAGGTTAGCAGGTCAGTGAAAGCGACGTG, 2.5. With GGTGCTAGGTCAGGTTGGTCAGCTAACGGGTACG the figure was 3.08.

The sequence TTACCAAGGTGGGCTGAGGTCGTTGATCCAACTC displayed a PBM binding z-score of 0.386. Sequence CAAACTAGGTCAAAGGTCATAGTCGAGCCAACCA yielded a PBM binding z-score of 9.39.

Regarding GCTGTTAGTTGAAAGGGCAACCGAATGATTCTCG, the PBM binding z-score was 0.541. To CGAACTAGGTCAGCCAGGACAGTGAATACATTGA belongs 7.73; to CCTACTGGGCCATCAGGTCATGGATATCAACGTT, 5.33; to GGAACGAGGGCATTCGAGTTGATGGCATGGCGAT, 2.1. On to TAGCCTTGGTCAGATCGGGCCAGTATACGCTATA, for which the PBM binding z-score is -0.297. For AGAATGAGGTTAAGATCAGGGACACAGAATACAT, the PBM binding z-score came out at 3.13. With AGTCAAAGTTCACTAGGTGACGTAAGATTCAGCT the figure was 6.05. To GCTGCTAGGTCAACTGATGGTCAGTTAAAGCTCG belongs 4.13; to GGCACGAGGGCATTCGAGTTGATAGCATGGCGAT, 0.977. The sequence ACTCGGAGGACAAAGGTCAGAGCAACGCCAGTGA displayed a PBM binding z-score of 3.67. Regarding ACTCGGAGAACAAAGGTCAGAGCTACGCCAGTGA, the PBM binding z-score was 2.78. In the case of TAGCCTAGGTCATGGGCCCGTATACCACGCGAAC, the PBM binding z-score was 3.21. Take ATATGTAGATTAAGGGTCATTCAGGTTGGTTCGC: the PBM binding z-score came to 3.34.

These data come from the supplement of paper PMC6555819.
